PubChem BioAssay (NCATS)
Results filed as inconclusive are left out. The source made the active and inactive calls. The call rests on the fitted dose curve; in most records, active means well fitted curve in the direction sought with a large enough effect; inconclusive means small, poorly fitted or top-dose-only effect, or another doubt; inactive means no such curve, though single readings can be large; an effect the other way counts as inactive or inconclusive.

How the values were obtained:
[1] = qHTS of pediatric cancer cell lines to identify multiple opportunities for drug repurposing: Primary screen for Rh18 cells (AID 1347102); further: on the % scale 0 is the no-effect control and ±100 the full control effect; nearly all actives have a fitted effect of over 65% in size
In short: (§1)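 Cells (500-1,000/well) in growth media were settled 5 h at 37 degrees C, then given compounds for 48 h. Viability was read as CellTiter-Glo luminescence. Primary runs used MIPE at 11 points (0.78 nM-46 µM) and NPC at 8 points (0.59 nM-46 µM); follow-ups used 11 points.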

[2] = qHTS of pediatric cancer cell lines to identify multiple opportunities for drug repurposing: Primary screen for OHS-50 cells (AID 1347103);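 further: plate controls were DMSO neutral control for no effect and bortezomib positive control for full effect; nearly all actives have a fitted effect of over 40% in size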
In short: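 Cells (500-1,000/well) rested 5 h, then received compounds for 48 h; metabolically active cells were measured by CellTiter-Glo luminescence. Final concentrations spanned up to 46 µM (MIPE, 11-point) or 0.59 nM-46 µM (NPC, 8-point) in primary screens, 11-point in follow-ups.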

[3] = qHTS of pediatric cancer cell lines to identify multiple opportunities for drug repurposing: Primary screen for RD cells (AID 1347104);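 further: plate controls were DMSO for no effect and bortezomib for full effect; nearly all actives have a fitted effect of over 55% in size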
In short: (§2)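 Phenotypic viability qHTS, 48 h compound exposure, CellTiter-Glo luminescence read-out; multi-concentration dosing so that potency and efficacy derive directly from the primary screen's curves.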

[4] = qHTS of pediatric cancer cell lines to identify multiple opportunities for drug repurposing: Primary screen for MG 63 (6-TG R) cells (AID 1347105); further: on the % scale 0 is the no-effect control and ±100 the full control effect; nearly all actives have a fitted effect of over 50% in size
In short: as §2

[5] = qHTS of pediatric cancer cell lines to identify multiple opportunities for drug repurposing: Primary screen for control Hh wild type fibroblast cells (AID 1347106);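 further: series mostly up to about 46 µM; on the % scale 0 is the no-effect control and ±100 the full control effect; a drop in luminescence marks cytotoxicity and a rise apparent proliferation; nearly all actives have a fitted effect of over 55% in size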
In short: as §1

[6] = qHTS of pediatric cancer cell lines to identify multiple opportunities for drug repurposing: Primary screen for Rh30 cells (AID 1347107); further: series mostly up to about 46 µM; on the % scale 0 is the no-effect control and ±100 the full control effect; nearly all actives have a fitted effect of over 75% in size
In short: as §1

[7] = qHTS of pediatric cancer cell lines to identify multiple opportunities for drug repurposing: Primary screen for Rh41 cells (AID 1347108);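 further: series mostly up to about 46 µM; luminescence drop marks cytotoxic hits; nearly all actives have a fitted effect of over 70% in size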
In short: as §2

[8] = qHTS of pediatric cancer cell lines to identify multiple opportunities for drug repurposing: Confirmatory screen for A673 cells (AID 1347110);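 further: cells exposed to compound for 48 h before the viability read; nearly all actives have a fitted effect of over 65% in size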; further: potency means the concentration at half of the fitted maximal effect
In short: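 A673 cells at 500-1,000 cells/well were dosed 5 h after plating, in dilution series up to 46 uM final; primary runs used 8 or 11 points and confirmatory runs used 11 points. Viability was read by CellTiter-Glo luminescence after 48 h, against DMSO and 2.3 uM bortezomib controls.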

[9] = qHTS of pediatric cancer cell lines to identify multiple opportunities for drug repurposing: Confirmatory screen for BT-12 cells (AID 1347112); further: on the % scale 0 is the no-effect control and ±100 the full control effect; nearly all actives have a fitted effect of over 55% in size
In short: as §1

[10] = qHTS of pediatric cancer cell lines to identify multiple opportunities for drug repurposing: Confirmatory screen for NB-EBc1 cells (AID 1347115);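 further: cells exposed to compound for 48 h before the viability read; on the % scale 0 is the no-effect control and ±100 the full control effect; nearly all actives have a fitted effect of over 45% in size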
In short: as §1

[11] = qHTS of pediatric cancer cell lines to identify multiple opportunities for drug repurposing: Confirmatory screen for MG 63 (6-TG R) cells (AID 1347119);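 further: plate controls were DMSO neutral control for no effect and bortezomib for full effect; nearly all actives have a fitted effect of over 55% in size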
In short: as §1

[12] = qHTS of pediatric cancer cell lines to identify multiple opportunities for drug repurposing: Confirmatory screen for control Hh wild type fibroblast cells (AID 1347121);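 further: plate controls were DMSO for no effect and bortezomib for full effect; nearly all actives have a fitted effect of over 70% in size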
In short: as §1

[13] = qHTS of pediatric cancer cell lines to identify multiple opportunities for drug repurposing: Confirmatory screen for SK-N-MC cells (AID 1347111); conditions: SK-N-MC cell viability;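 further: potency means the concentration at half of the fitted maximal effect; cells exposed to compound for 48 h before the readout; nearly all actives have a fitted effect of over 70% in size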
In short: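 Metabolically active cells were quantified by ATP-dependent luminescence (CellTiter-Glo, 15 min at room temperature) following 48 h treatment. Cells had been plated at 500-1,000 per well and settled for 5 h beforehand.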

[14] = qHTS of pediatric cancer cell lines to identify multiple opportunities for drug repurposing: Confirmatory screen for LAN-5 cells (AID 1347113); further: nearly all actives have a fitted effect of over 65% in size; further: potency means the concentration at half of the fitted maximal effect
In short: as §1

[15] = qHTS of pediatric cancer cell lines to identify multiple opportunities for drug repurposing: Confirmatory screen for TC32 cells (AID 1347118); conditions: TC32 Ewing sarcoma cells viability qHTS;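 further: potency means the concentration at half of the fitted maximal effect; cells exposed to compound for 48 h before the read; nearly all actives have a fitted effect of over 65% in size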
In short: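 TC32 cells, 500-1,000/well in growth medium, compound-treated 48 h at 37 °C; viability from CellTiter-Glo luminescence. Primary screen: MIPE 11-point (0.78 nM–46 µM final), NPC 8-point (0.59 nM–46 µM final); confirmatory at 11-point dilutions.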

C/C=C1\[C@H]2C=C(C)C[C@]1(N)c1ccc(=O)[nH]c1C2
inactive: outcome [1] | outcome [2] | outcome [3] | outcome [4] | outcome [5] | outcome [6] | outcome [7]

CCN(CC)CCOC(=O)C(c1ccccc1)c1ccccc1
inactive: outcome [1] | outcome [2] | outcome [3] | outcome [4] | outcome [5] | outcome [6] | outcome [7]

CC[N+](CC)(CC(=O)Nc1c(C)cccc1C)Cc1ccccc1
inactive: outcome [1] | outcome [2] | outcome [3] | outcome [4] | outcome [5] | outcome [6] | outcome [7]

CC(C)c1cc2c(cc1S(=O)(=O)O)[C@@]1(C)CCC[C@@](C)(C(=O)O)[C@@H]1CC2
inactive: outcome [1] | outcome [2] | outcome [3] | outcome [4] | outcome [5] | outcome [6] | outcome [7]

COc1ccccc1OC(=O)Oc1ccccc1OC
inactive: outcome [1] | outcome [2] | outcome [3] | outcome [4] | outcome [5] | outcome [6] | outcome [7]

COc1ccc(C(=O)N2CCN(CC(=O)N3CCOCC3)CC2)cc1
inactive: outcome [1] | outcome [2] | outcome [3] | outcome [4] | outcome [5] | outcome [6] | outcome [7]

OCCN1C[C@H](O)[C@@H](O)[C@H](O)[C@H]1CO
inactive: outcome [1] | outcome [2] | outcome [3] | outcome [4] | outcome [5] | outcome [6] | outcome [7]

CCOC(=O)[C@H](CCc1ccccc1)N[C@@H](C)C(=O)N1Cc2cc(OC)c(OC)cc2C[C@H]1C(=O)O
inactive: outcome [1] | outcome [2] | outcome [3] | outcome [4] | outcome [5] | outcome [6] | outcome [7]

CCC(C)(CN(C)C)OC(=O)c1ccccc1 (stereo not drawn)
inactive: outcome [1] | outcome [2] | outcome [3] | outcome [4] | outcome [5] | outcome [6] | outcome [7]

O=C1CC[C@@H](C(=O)O)N1
inactive: outcome [1] | outcome [2] | outcome [3] | outcome [4] | outcome [5] | outcome [6] | outcome [7]

Cc1ccsc1/C=C/C1=NCCCN1C
inactive: outcome [1] | outcome [2] | outcome [3] | outcome [4] | outcome [5] | outcome [6] | outcome [7]

CCN(CC)C(=O)c1cccc(C)c1
inactive: outcome [1] | outcome [2] | outcome [3] | outcome [4] | outcome [5] | outcome [6] | outcome [7]

CNCc1ccccc1
inactive: outcome [1] | outcome [2] | outcome [3] | outcome [4] | outcome [5] | outcome [6] | outcome [7]

Cc1c(N(C)C)c(=O)n(-c2ccccc2)n1C
inactive: outcome [1] | outcome [2] | outcome [3] | outcome [4] | outcome [5] | outcome [6] | outcome [7]

CCCCCCCC(=O)OCC(COC(=O)CCCCCCC)OC(=O)CCCCCCC
inactive: outcome [1] | outcome [2] | outcome [3] | outcome [4] | outcome [5] | outcome [6] | outcome [7]

NC(N)=NCCN1CCCCCCC1
inactive: activity change, negative = cytotoxic [1] 6.63% [at 0.597 µM] | activity change, negative = cytotoxic [2] 7.69% [at 0.73 µM] | activity change, negative = cytotoxic [3] 3.85% [at 0.597 µM] | activity change, negative = cytotoxic [4] 7.08% [at 0.597 µM] | activity change, negative = cytotoxic [5] 3.36% [at 0.597 µM] | activity change, negative = cytotoxic [6] 25.1% [at 0.597 µM] | activity change, negative = cytotoxic [7] 22.2% [at 0.597 µM]

Cc1cc(C)nc(NS(=O)(=O)c2ccc(N)cc2)n1
inactive: outcome [1] | outcome [2] | outcome [3] | outcome [4] | outcome [5] | outcome [6] | outcome [7]

CCCCCCCCCCC(CO)CCCCCCCC (stereo not drawn)
inactive: outcome [1] | outcome [2] | outcome [3] | outcome [4] | outcome [5] | outcome [6] | outcome [7]

CCCNC(C)C(=O)Nc1c(C)csc1C(=O)OC (stereo not drawn)
inactive: outcome [1] | outcome [2] | outcome [3] | outcome [4] | outcome [5] | outcome [6] | outcome [7]

COc1cc(C(=O)NCCCCCC(=O)O)cc(OC)c1OC
inactive: Potency [8] | outcome [9] | outcome [10] | outcome [11] | outcome [12]

O=C(Cn1ccnc1[N+](=O)[O-])NCc1ccccc1
inactive: outcome [9] | Potency [14] | outcome [10] | outcome [12]
active: Potency [8] 1.17 µM | Potency [13] 2.93 µM | Potency [15] 1.85 µM

CC(=O)OCC(=O)[C@@]1(O)CC[C@H]2[C@@H]3CCC4=CC(=O)C=C[C@]4(C)[C@@]3(F)[C@@H](O)C[C@@]21C
active: Potency [13] 16.5 µM | Potency [14] 14.7 µM | Potency [15] 14.7 µM

CCCCCC(N)=O
inactive: outcome [1] | outcome [2] | outcome [4] | outcome [5] | outcome [6] | outcome [7]

C/C(=C(\CCO)SS/C(CCO)=C(\C)N(C=O)Cc1cnc(C)nc1N)N(C=O)Cc1cnc(C)nc1N
inactive: outcome [1] | outcome [2] | outcome [4] | outcome [5] | outcome [6] | outcome [7]

CC(N)CCCC(C)(C)O (stereo not drawn)
inactive: outcome [1] | outcome [2] | outcome [4] | outcome [5] | outcome [6] | outcome [7]

Cc1ccccc1N=Nc1ccc(N=Nc2c(O)ccc3ccccc23)c(C)c1
inactive: outcome [1] | outcome [2] | outcome [4] | outcome [5] | outcome [6] | outcome [7]

CN/C(=C\[N+](=O)[O-])NCCSCc1csc(CN(C)C)n1
inactive: outcome [1] | outcome [3] | outcome [4] | outcome [5] | outcome [6]

CC(C(=O)O)c1ccc2c(c1)Cc1cccnc1O2 (stereo not drawn)
inactive: outcome [1] | outcome [2] | outcome [4] | outcome [5] | outcome [6]

Nc1c2c(nc3c1CCC3)CCCC2
inactive: outcome [1] | outcome [2] | outcome [3] | outcome [4] | outcome [6] | outcome [7]
